GPR151 activ = activators of human GPR151, primary screen, cell-based, PathHunter beta-arrestin, luminescence | G-protein coupled receptor 151 (Homo sapiens), Q8TDV0 | 1% of 650,000 active | PathHunter beta-arrestin GPR151 cells | activation, % at 11.2 µM; in the data active = activation above about 4.9%;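 also: 0% = median of compound wells and 100% = cells with positive control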
TEAD-YAP inh = TEAD-YAP interaction inhibition, primary screen, TEAD-YAP interaction inhibitor project, luminescence, HEK-TIYL cells; TEAD-Gal4/YAP UAS-luciferase luminescence; inhibition, % at 9.12 µM; 1.4% of 640,000 active; in the data active = inhibition above about 32%;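 also: 0% = median of test compound wells and 100% = reference inhibitor wells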
FBW7 act = FBW7 E3 ligase activators, primary screen, biochemical, AlphaScreen, human | normalized activity (activation), % at 26.1 µM | F-box/WD repeat-containing protein 7 (Homo sapiens), Q969H0 | 0.13% of 650,000 active | AID 1259310, 2017 | AlphaScreen FBW7–phospho-cyclin E peptide binding, activator screen; in the data active = normalized activity above about 1.9%;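 also: purified mutant Fbw7 with reduced substrate affinity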
MITF primary = MITF inhibitors, primary screen, biochemical, AlphaScreen, human | inhibition, % at 2.6 µM | AID 1259374, 2018 | AlphaScreen MITF homodimerization, bead proximity signal | 0.91% of 650,000 active; in the data active = inhibition above about 50%;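 also: 0% = vehicle wells with protein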
GPR151 conf act = GPR151 activators, triplicate retest, confirmation, cell-based, PathHunter beta-arrestin, luminescence; GPR151 PathHunter beta-arrestin cells, 90 min; % of EA-reagent control over plate median; shares compounds with GPR151 activ; 6,700 tested, under 10 active; activation, % at 11.2 µM;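 active = mean percent activation across replicates above the confirmation screen cutoff of 4.91%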
GPR119 ag = GPR119 activators in beta-arrestin cells, counter-screen for GPR151 activator project, cell-based, PathHunter beta-arrestin, luminescence, triplicate | shares compounds with GPR151 activ | 90 min; 0 = compound-well median, 100 = enzyme-acceptor control | activation, % at 11.2 µM | 0.3% of 6,700 active | AID 1508611, 2020;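 active = mean percent activation in the counterscreen above 29.09%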;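 also: counterscreen on off-target GPR119 to flag nonselective hits from the GPR151 activator screen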
Target sequence (Q8TDV5 whole entry, looked up): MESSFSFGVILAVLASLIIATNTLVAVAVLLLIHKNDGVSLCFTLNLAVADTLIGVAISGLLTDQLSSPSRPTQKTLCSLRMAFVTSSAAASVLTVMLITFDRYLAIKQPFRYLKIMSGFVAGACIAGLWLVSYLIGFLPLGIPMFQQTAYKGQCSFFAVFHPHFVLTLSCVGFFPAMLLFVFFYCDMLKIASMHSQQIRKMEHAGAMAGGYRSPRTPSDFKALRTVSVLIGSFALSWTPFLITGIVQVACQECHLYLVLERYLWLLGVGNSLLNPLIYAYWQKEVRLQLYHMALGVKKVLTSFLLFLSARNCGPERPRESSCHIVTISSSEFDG
Numbers without * were called inactive; / = not tested or not shown; ! = repeats disagree. An excerpt weighted towards active compounds, which were near 3.4% of everything screened.

SMILES	GPR151 activ	TEAD-YAP inh	FBW7 act	MITF primary	GPR151 conf act	GPR119 ag
Cc1cc(C(=O)NC(C)C(=O)O)cc(C)c1[N+](=O)[O-] (centres undefined)	5.0*	2.3	0.0	0.1	0.3	0.1
CC(C)CCn1c(SCC(O)CO)nc2c1c(=O)[nH]c(=O)n2C (centres undefined)	1.5	3.1	-0.1	-1.2	/	/
COCCn1nnnc1C(c1ccc(Cl)cc1)N1CCN(c2ccccc2)CC1 (centres undefined)	-0.7	-9.7	0.0	7.3	/	/
Cc1ccc(C(=O)O)cc1N1C(=O)c2ccc(Oc3ccc([N+](=O)[O-])cc3)cc2C1=O	6.8*	0.3	0.3	-10.6	0.3	1.6
O=C(NCSC1=NCCS1)c1ccccc1	8.2*	-10.2	0.0	1.1	-0.1	4.9
COc1ccccc1CNS(=O)(=O)c1ccc(F)c(C(=O)Nc2ccc(Cl)cc2)c1	1.5	6.9	-0.2	0.9	/	/
CCOc1ccc(Nc2nc(N3CCOCC3)c3ccccc3n2)cc1	0.5	22.8	0.0	-0.6	/	/
O=C(CCCn1c(=O)c2cccn2c2cccnc21)NC1CCN(Cc2ccccc2)CC1	5.8*	-13.2	0.1	-7.8	-1.0	-3.8
O=C(NCCN1CCn2cc(OCc3ccc(F)cc3)c(=O)cc2C1=O)C1CC1	6.7*	-0.4	0.0	5.3	0.9	-10.8
O=C(NCc1ccccn1)c1cc2c(ccc3ccccc32)oc1=O	12.0*	-11.2	-0.2	9.0	-0.5	0.6
OCCNc1nc(Nc2ccccc2)nc2c1ncn2-c1ccsc1	5.1*	58.8*	0.0	13.2	-0.3	-7.7
CCNC(=O)C1=C2c3ccccc3CC(C)(C)N2C(=O)C1=O	6.1*	0.4	-0.1	-3.2	0.1	9.6
CCc1ccc(OCC(=O)Nc2cc(C)on2)cc1	-0.9	-50.8	0.3	4.1	/	/
CC(C)CC1=NN(C(=O)C(=O)NCCc2ccccc2)C(O)(C(F)(F)F)C1 (centres undefined)	5.5*	-2.0	-0.1	0.0	-0.5	1.1
COc1ccccc1CNC(=O)CN(c1cc(C(F)(F)F)ccc1Cl)S(C)(=O)=O	7.6*	-5.9	-0.1	2.8	0.1	8.8
CC12CCC(C(=O)NCc3ccccc3)(OC1=O)C2(C)C (centres undefined)	5.3*	7.1	-0.1	-14.8	0.4	7.4
COc1cc(OC)c(/C=C2/NC(=O)N(Cc3ccc(F)cc3)C2=O)c(OC)c1	6.2*	-5.8	-0.1	-0.3	0.6	-2.0
CCCCC1(CCCC)NC(=S)N(c2ccc(C)cc2)N1	11.4*	-5.5	0.0	14.6	-1.1	-3.6
O=C(CSc1nc2ccccc2c2nc(-c3cccc([N+](=O)[O-])c3)nn12)c1ccccc1	-1.3	2.3	0.1	17.6	/	/
Cc1cc(NC(=O)c2ccc3c(c2)C(=O)N(c2ccc([N+](=O)[O-])cc2)C3=O)no1	5.7*	7.5	0.1	7.4	-0.6	2.9
O=c1cc(N2CCOCC2)oc2c(-c3ccccc3)cccc12	5.4*!	-6.7	0.1	4.6	-0.3	-5.8
CCn1c(=O)c2c(nc3n(C)c(C)cn23)n(C)c1=O	8.0*	22.3	-0.1	5.8	0.8	2.5
CC(Nc1nc(CN(C)C2CCOCC2)nc2ccccc12)c1ccc(F)cc1 (centres undefined)	7.7*	2.7	0.1	1.8	0.8	8.2
CC1CCN(S(=O)(=O)c2ccc3nc(-c4ccncc4)cc(C(=O)Nc4cccc(C(F)(F)F)c4)c3c2)CC1	1.5	5.5	0.1	6.3	/	/
C=CCn1c(COc2ccc(OC)cc2)nc2ccccc21	-0.7	-59.1	-0.3	-4.2	/	/
SMILES	GPR151 activ	TEAD-YAP inh	FBW7 act	MITF primary	GPR151 conf act	GPR119 ag
CSc1cccc(NC(=O)C2C3C=CC4(O3)C2C(=O)N(C(C)C)C4C(=O)NC2CCCC(C)C2C)c1 (centres undefined)	5.8*	3.7	0.0	7.9	0.6	-0.9
CC(C)CC1NC(=O)N(CC(=O)Nc2cccc(I)c2)C1=O (centres undefined)	8.8*	0.2	0.0	-4.4	1.4	5.3
CCOC(=O)N1CCc2c(sc(NC(=O)c3ccc(Br)s3)c2C#N)C1	9.1*	3.3	0.1	8.8	0.4	5.4
C#CCn1cnc2c(nnn2-c2ccc(C)c(C)c2)c1=O	-1.0	-20.7	-0.1	-12.2	/	/
Cc1cccc(C(=O)N(CC(=O)Nc2sc(C)c(C)c2C(N)=O)C2CCCCC2)c1	-0.2	26.0	0.0	14.3	/	/
CCOc1ccc(C(=O)Nc2cccc(-c3nn4c(C)nnc4s3)c2)cc1	1.8	-1.8	0.0	4.7	/	/
CC(C)n1c(-c2csc3ccccc23)nc2c(NCCCN3CCCC3=O)ncnc21	6.8*	4.5	0.0	-2.2	0.6	-3.7
Cc1cccc(-n2cc(-c3ccccc3)c3c(NC(C)C)ncnc32)c1	5.0*	-20.9	-0.1	6.8	-0.7	-1.4
Cc1sc2nc(SCc3ccccn3)nc(N)c2c1C	1.0	9.7	-0.1	1.5	/	/
N#Cc1ccc(OCC(=O)OCC(=O)Nc2ncc(Cl)cc2Cl)cc1	5.6*	0.1	-0.2	-4.4	-0.4	-8.1
Cc1[nH]n(-c2ccccc2)c(=O)c1C(c1cccc(Br)c1)c1c(C)[nH]n(-c2ccccc2)c1=O	-1.1	0.7	-0.7	0.5	/	/
CC1CCc2c(sc(NC(=O)c3cc([N+](=O)[O-])ccc3Cl)c2C(=O)Nc2cccc3ccccc23)C1 (centres undefined)	0.2	1.1	1.0	5.2	/	/
Cc1cc(C)c(S(=O)(=O)N2CCC3(CC2)CC(=O)c2ccccc2O3)c(C)c1	1.9	-0.8	-0.1	0.6	/	/
CCN(c1ccccc1)c1ccc2nonc2c1[N+](=O)[O-]	-1.2	-11.0	0.1	25.5	/	/
O=C(Nc1nnc(-c2ccccc2)o1)c1ccc([N+](=O)[O-])s1	2.6	1.4	-0.1	0.1	/	/
Cn1c(=O)n(Cc2ccc(F)cc2)c(=O)c2c1nc1n2CCN1c1ccccc1	-0.1	-2.0	0.0	-0.5	/	/
Cc1ccc(CN2CCNC(=O)C2CC(=O)N(C)CCc2cnn(C)c2)cc1 (centres undefined)	0.2	0.8	-0.2	8.6	/	/
COc1cccc(OC)c1-c1[nH]nc2nc(-c3ccc(=O)[nH]c3)ccc12	6.7*	7.4	-0.2	1.2	-1.3	-4.2
CCOc1ccccc1CN1CCN(C2CCN(c3ccccc3F)CC2)CC1CCO (centres undefined)	11.4*	-5.6	0.0	-12.3	1.0	13.7
CCOCCn1c(=NC(=O)C2CC2)sc2cc(S(C)(=O)=O)ccc21	8.7*	1.4	0.5	3.4	1.4	6.8
COc1ccccc1-c1cnn2c(N3CCC[C@H]3CO)ccnc12	1.7	-53.6	0.1	5.1	/	/
